# Bioassay records deposited in PubChem by National Center for Advancing Translational Sciences (NCATS).
# Compounds with a hit are over-represented: about 11% of the library has one in this group of screens.
# ALDH1A1 block – blocks purified human ALDH1A1 activity. P00352. Purified ALDH1A1, NADH fluorescence, propionaldehyde substrate. Potency, µM (series often up to 75.3 µM), for the others: at the top dose activity, negative = inhibition, hits mostly inhibitors. 220,000 tested, 7.3% active. AID 1030;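 note: potency is the fitted concentration of half-maximal effect; plate controls were no enzyme wells and a reference inhibitor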
# Target sequence (P00352 whole entry, looked up): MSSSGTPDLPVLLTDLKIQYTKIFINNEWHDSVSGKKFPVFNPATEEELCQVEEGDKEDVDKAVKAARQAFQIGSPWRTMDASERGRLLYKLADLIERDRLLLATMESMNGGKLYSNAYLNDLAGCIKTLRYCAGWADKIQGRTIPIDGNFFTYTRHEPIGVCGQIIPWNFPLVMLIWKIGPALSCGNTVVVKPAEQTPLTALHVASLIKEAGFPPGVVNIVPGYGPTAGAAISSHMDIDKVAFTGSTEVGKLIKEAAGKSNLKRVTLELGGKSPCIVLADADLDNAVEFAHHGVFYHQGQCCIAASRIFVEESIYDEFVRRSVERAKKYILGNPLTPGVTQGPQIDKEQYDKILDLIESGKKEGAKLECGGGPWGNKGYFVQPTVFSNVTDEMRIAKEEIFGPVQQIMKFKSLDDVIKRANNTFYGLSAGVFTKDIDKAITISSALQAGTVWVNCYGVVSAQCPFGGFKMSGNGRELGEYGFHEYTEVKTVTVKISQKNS
# IMPase cell inh – IMPase inhibition in cells | P97697 | CHO-M1 cells, IP1 accumulation, HTRF TR-FRET ratio | inhibition (IP1 accumulation), % at 46.1 µM | 120,000 tested, under 10 active; active = well fitted curve in the direction sought with a large enough effect in the signal ratio, not every such curve was filed as active; inconclusive = small, poorly fitted or top-dose-only effect, or a change in a side signal; inactive = no such curve, though single readings can be large or run the other way; the % refers to the signal ratio;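 note: cells stimulated with carbachol in lithium chloride buffer; plate controls were DMSO basal wells for no effect and reference inhibitor wells for full effect; higher means more IMPase inhibition seen as more IP1 and lower FRET ratio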
#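 Seeded CHO-M1 cells were dosed with compound at up to 46 uM, stimulated with carbachol for 30 min, then lysed in IP-One detection reagents. Higher IP1 lowers the TR-FRET signal.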
# HPGD inh – HPGD (human) dehydrogenase inhibition | purified HPGD, NADH fluorescence kinetic, PGE2 substrate | Potency, µM, for the others: top-dose activity change, negative = inhibition, hits mostly inhibitors | 150,000 tested, 4.3% active | AID 894; note: potency is the fitted concentration of half-maximal effect
#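 20 nM HPGD preincubated 15 min at room temperature with compound in 50 mM Tris-HCl pH 8, 0.01% Tween 20. Started with 1 mM NAD+ and 30 uM prostaglandin E2; NADH fluorescence (360/450 nm) read 5 times over 30-s intervals, last minus first.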
# PNC inhibitor – perinucleolar compartment assembly inhibition; activity change (PNC), negative = inhibition, % at 10 µM; 140,000 tested, 3.1% active; PC3M PTB-GFP, PNC prevalence imaging, 16 h; hits give low values;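 active = readout at or below -70, meaning at least 70% loss of cells showing the perinucleolar compartment, a nuclear body marking cancer cells; inconclusive = readout between -30 and a set limit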;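 note: plate controls were DMSO wells for no effect and camptothecin positive control wells for full effect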
#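 Compounds are pinned in duplicate onto adhered PC3M cells stably expressing GFP-tagged PTB and incubated 16 h at 37 C. Cells are then fixed, nuclei stained with Hoechst, and PNC-positive cells counted.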
# IMPase Li cell – membrane-permeable IMPase blocker, potentiated with lithium; CHO-M1 cells, IP1 TR-FRET (IP-One), carbachol + lithium; Potency, µM (series often up to 59.4 µM), for the others: at the top dose activity, negative = IMPase inhibition, hits mostly inhibitors; 210,000 tested, 0.35% active; AID 1457; active = well fitted curve in the direction sought with a large enough effect; inconclusive = small, poorly fitted or top-dose-only effect, or another doubt; inactive = no such curve, though single readings can be large; an effect the other way counts as inactive or inconclusive;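 note: IP1 builds up when IMPase is blocked and the TR-FRET signal falls; potency is the fitted concentration of half-maximal effect; plate controls were basal vehicle for no effect and high inhibitor control for full effect; nearly all actives have a fitted effect of over 50% in size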
#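 CHO-M1, 2000 cells/well, 16–30 h culture; cpd + low Li+, 30 min 37C; lysis with d2-IP1/Eu-anti-IP1 Ab, 10 min RT; TR-FRET 665/620 ratio and 620 channel; AC50 via Hill.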
# NPSR antagonist – antagonists of human neuropeptide S receptor cAMP signaling. Q6W5P4. CHO-NPSR cells, cAMP TR-FRET, antagonist mode. Potency, µM (doses to about 38.3 µM), without a hit: top-dose activity change, negative = inhibition, most hits filed as inhibitors. 220,000 tested, 1% active. AID 1461; active = well fitted curve in the direction sought with a large enough effect; inconclusive = small, poorly fitted or top-dose-only effect, or another doubt; inactive = no such curve, though single readings can be large; an effect the other way counts as inactive or inconclusive; note: potency is the fitted concentration of half-maximal effect; nearly all actives have a fitted effect of over 50% in size
# An asterisk follows results filed as active; ? = inconclusive; nt = no result shown; [ ] = another dose, or the depositor's remark. Unless noted, calls come from the whole dose curve; as a rule, active = well fitted inhibition curve with a large enough effect (not every such curve was filed as active); inconclusive = small, poorly fitted or top-dose-only effect, or another doubt; inactive = no such curve, though single readings can be large or run the other way. Unless noted, % is set by controls: 0 for no effect and ±100 for the full control effect.
SMILES,ALDH1A1 block,IMPase cell inh,HPGD inh,PNC inhibitor,IMPase Li cell,NPSR antagonist
O=[N+]([O-])c1ccccc1/C=N/Nc1nccnc1Cl,?,8,-14%,-7,0%[38.3 µM],-5%[46.1 µM]
CC(C)(C)C(=O)OCOC(=O)[C@@H]1N2C(=O)[C@@H](NC(=O)[C@H](N)c3ccccc3)[C@H]2SC1(C)C,5%[20.9 µM],0[20.6 µM],-1%,nt,-9%,nt
COc1ccc(N2C(=S)NC3N2C(=S)NC3(C)c2ccccc2)cc1 (configuration not stated),25µM*,nt,nt,nt,-3%,-4%
Cc1cc(O)c(C2=Nc3ccccc3SC(c3ccc(Cl)cc3)C2)c(=O)o1 (configuration not stated),3%,nt,-4%,-26,6%,-7%
c1ccc2cc(-c3cc4ccccn4c3)ccc2c1,?,3,-18%,11,-29%[38.3 µM],-4%[46.1 µM]
O=C(Nc1cccc2ccccc12)c1ccc([N+](=O)[O-])s1,-4%,nt,-5%,50,-8%,-5%
CCn1c(NC(=O)c2ccc(F)cc2)c2ccccc2nc1=O,0%,-6,-2%,25,-7%,-16%[46.1 µM]
CC1=N/C(=C\c2ccc3c(c2)OCO3)C(=O)N1c1ccc(C(=O)O)cc1,1%,nt,-18%,?,4%,-25%
Cc1cc(NC(=O)CN2C(=O)CC(c3ccco3)Sc3ccccc32)no1 (configuration not stated),14µM*,-11,-5%,-23,3%,-4%[46.1 µM]
O=C(C(=O)N1CCCc2ccccc21)N1CCCc2ccccc21,0%,nt,0%,?,-1%,-1%
CC(C)C(OC(=O)c1ccco1)C(=O)NCc1cccs1 (configuration not stated),-4%,3,nt,-20,nt,-3%[46.1 µM]
Cc1cccc(C)c1-n1c(C)cc(/C=N\NC(=O)CC(=O)NC2CCCCC2)c1C,-12%,nt,0%,35,4%,-8%
COc1ccc(C2=NOC(C(=O)Nc3cccnc3)C2)cc1 (configuration not stated),-7%,7,-12%,-102*,28%[38.3 µM],-4%[46.1 µM]
O=C(c1sccc1-n1cccc1)N1CCCC1,?,-6,-11%,-83*,4%[38.3 µM],-5%[46.1 µM]
Oc1[nH]c2c(Cl)cc(Cl)cc2c1N=NC(=S)NCC1CCCO1 (configuration not stated),0.45µM*,4,-10%,23,12%,-26%[46.1 µM]
COc1ccc(NC(=O)COC(=O)c2ccc(F)cc2F)cc1,-7%,nt,nt,nt,2%,8%
CCCCOc1cccc(C(=O)NC(=S)Nc2ccc(Cl)c(C(=O)O)c2)c1,?,nt,nt,nt,4%,-39%
COc1ccc(CN2CCN(C(=O)C3CC(=O)N(C4CCCCCC4)C3)CC2)c(OC)c1OC (configuration not stated),20µM*,-1,-1%,26,7%[38.3 µM],-8%[46.1 µM]
CC(=Nc1cc(C(=O)c2ccccc2)ccc1N)C1=C(O)CC(C)(C)CC1=O,7.9µM*,nt,nt,nt,0%,-27%
Cc1ccc(S(=O)(=O)N/N=C\c2cc3c(cc2Br)OCO3)cc1,-9%,nt,-4%,35,9%,-1%
CC(=O)Nc1ccccc1C(F)(F)F,nt,nt,nt,nt,nt,-3%[7.67 µM]
O=C(Nc1cccnc1)c1ccc(Oc2ccccc2)cc1,4%,-2,-2%,?,25%[38.3 µM],-10%[46.1 µM]
CC(=O)Nc1ccccc1-c1nc2ccc(C(=O)N3CCN(c4cccc(C)c4)C(C)C3)cc2[nH]c1=O (configuration not stated),-2%,3,-14%,?,-3%[38.3 µM],-13%[46.1 µM]
CC(=O)N1N=C2c3ccccc3CCC2C1c1ccc(F)cc1 (configuration not stated),-8%,nt,nt,nt,nt,41%
CN(C)c1ccc(CNC(=O)C2CCN(S(=O)(=O)c3ccc4c(c3)CCC(=O)N4)CC2)cc1,18µM*,4,-15%,13,5%[38.3 µM],-13%[46.1 µM]
CCN1CCN(CCOc2cccc(Cl)c2Cl)CC1,8.9µM*,nt,nt,nt,15%,3%
CCOC(=O)CSc1nc(C)cc(C)c1C#N,25µM*,-4,-9%,30,24%[38.3 µM],4%[46.1 µM]
